# Measurements taken from PubChem BioAssay AID1159580 (chemical genetic matrix, 2015).
# Several values for one entry are separate records, joined by “and”; a condition that tells them apart may be missing. Equal values may be shown once. The whole screen tested about 5,500 compounds, of which about 2,000 (36%) were called active. About 18% were inconclusive and are not listed. The list shows a part of the results. A number with no mark means an inactive call. Cut-off read from the data, not from the text of the source: active = normalized growth mostly below about 0.91 (no sharp cut-off); inconclusive = no clear call, values can overlap the other calls; inactive = mostly above about 0.92.
# Assay: chemical genetic growth profiling, strain panel (AID 1159580);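 note: tested at 20 µM; growth read once vehicle control cultures reached saturation at 30 °C; 1 = growth at the plate median or of vehicle wells; lower values mean less growth of the strain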
# Settings: S. cerevisiae deletion strains, growth OD
smiles,measurement,setting,value
N[C@H](Cc1cc(I)c(Oc2ccc(O)c(I)c2)c(I)c1)C(=O)O,normalized growth,"locus YAL013W, strain DEP1, hits give low values",1.01
same,normalized growth,"locus YAL021C, strain ccr4, hits give low values",1.03
same,normalized growth,"locus YAL026C, strain drs2, hits give low values",0.982
same,normalized growth,"locus YAL030W, strain snc1, hits give low values",1
same,normalized growth,"locus YBL061C, strain skt5, hits give low values",0.994
same,normalized growth,"locus YBR009C, strain hhf1, hits give low values",0.893 (active)
same,normalized growth,"locus YBR021W, strain FUR4, hits give low values",0.989
same,normalized growth,"locus YBR023C, strain chs3, hits give low values",0.986
same,normalized growth,"locus YBR171W, strain sec66, hits give low values",0.996
same,normalized growth,"locus YBR229C, strain ROT2, hits give low values",1
same,normalized growth,"locus YBR231C, strain swc5, hits give low values",1
same,normalized growth,"locus YBR279W, strain paf1, hits give low values",0.991
same,normalized growth,"locus YCL011C, strain gbp2, hits give low values",1
same,normalized growth,"locus YCL016C, strain dcc1, hits give low values",0.981
same,normalized growth,"locus YCL029C, strain bik1, hits give low values",1.01
same,normalized growth,"locus YCL061C, strain MRC1, hits give low values",0.987
same,normalized growth,"locus YCL069W, strain vba3, hits give low values",1
same,normalized growth,"locus YCR088W, strain abp1, hits give low values",1
same,normalized growth,"locus YDL005C, strain med2, hits give low values",1
same,normalized growth,"locus YDL035C, strain GPR1, hits give low values",0.992
same,normalized growth,"locus YDL040C, strain nat1, hits give low values",1.01
same,normalized growth,"locus YDL074C, strain BRE1, hits give low values",0.939
same,normalized growth,"locus YDL101C, strain DUN1, hits give low values",0.998
same,normalized growth,"locus YDL134C, strain PPH21, hits give low values",1
same,normalized growth,"locus YDL185W, strain tfp1, hits give low values",0.996
same,normalized growth,"locus YDL192W, strain arf1, hits give low values",0.987
same,normalized growth,"locus YDR001C, strain nth1, hits give low values",1.01
same,normalized growth,"locus YDR069C, strain doa4, hits give low values",0.992
same,normalized growth,"locus YDR101C, strain arx1, hits give low values",0.974
same,normalized growth,"locus YDR137W, strain rgp1, hits give low values",0.985
same,normalized growth,"locus YDR150W, strain NUM1, hits give low values",1.05
same,normalized growth,"locus YDR159W, strain sac3, hits give low values",0.978
same,normalized growth,"locus YDR162C, strain NBP2, hits give low values",0.999
same,normalized growth,"locus YDR195W, strain ref2",1
same,normalized growth,"locus YDR297W, strain sur2, hits give low values",0.996
same,normalized growth,"locus YDR318W, strain mcm21, hits give low values",0.917 (active)
same,normalized growth,"locus YDR334W, strain swr1, hits give low values",0.997
same,normalized growth,"locus YDR335W, strain msn5, hits give low values",0.999
same,normalized growth,"locus YDR388W, hits give low values",0.985
same,normalized growth,"locus YDR392W, strain spt3, hits give low values",0.748
same,normalized growth,"locus YDR502C, strain sam2, hits give low values",0.977
same,normalized growth,"locus YEL003W, strain gim4, hits give low values",0.998
same,normalized growth,"locus YEL037C, strain rad23, hits give low values",1
same,normalized growth,"locus YEL061C, strain CIN8 (second series), hits give low values",1
same,normalized growth,"locus YEL061C, strain CIN8, hits give low values",1.01
same,normalized growth,"locus YER015W, strain faa2, hits give low values",1
same,normalized growth,"locus YER016W, strain bim1, hits give low values",0.995
same,normalized growth,"locus YER110C, hits give low values",1
same,normalized growth,"locus YER111C, strain swi4, hits give low values",0.993
same,normalized growth,"locus YER155C, strain BEM2 (second series), hits give low values",0.958
same,normalized growth,"locus YER155C, strain BEM2, hits give low values",0.997
same,normalized growth,"locus YER167W, strain BCK2, hits give low values",0.946
same,normalized growth,"locus YFR010W, strain ubp6, hits give low values",0.997
same,normalized growth,"locus YGL078C, strain dbp3, hits give low values",0.98
same,normalized growth,"locus YGL086W, strain mad1, hits give low values",0.946
same,normalized growth,"locus YGL167C, strain pmr1, hits give low values",1
same,normalized growth,"locus YGL173C, strain kem1, hits give low values",0.952
same,normalized growth,"locus YGL227W, strain vid30, hits give low values",0.993
same,normalized growth,"locus YGL240W, strain doc1, hits give low values",0.973
same,normalized growth,"locus YGL248W, strain PDE1, hits give low values",0.998
same,normalized growth,"locus YGL253W, strain hxk2, hits give low values",0.981
same,normalized growth,"locus YGR078C, strain PAC10, hits give low values",0.966
same,normalized growth,"locus YGR135W, strain pre9, hits give low values",0.959
same,normalized growth,"locus YGR229C, strain SMI1, hits give low values",0.981
same,normalized growth,"locus YGR252W, strain gcn5, hits give low values",0.87
same,normalized growth,"locus YHR013C, strain ard1, hits give low values",0.971
same,normalized growth,"locus YHR027C, strain rpn1, hits give low values",0.997
same,normalized growth,"locus YHR030C, strain SLT2, hits give low values",0.997 and 1.05
same,normalized growth,"locus YHR079C, strain IRE1 (second series), hits give low values",0.999
same,normalized growth,"locus YHR079C, strain IRE1, hits give low values",1.05
same,normalized growth,"locus YHR094C, strain hxt1, hits give low values",0.999
same,normalized growth,"locus YHR129C, strain ARP1, hits give low values",1
same,normalized growth,"locus YHR142W, strain chs7, hits give low values",0.964
same,normalized growth,"locus YHR200W, strain rpn10, hits give low values",0.992
same,normalized growth,"locus YIL066C, strain RNR3, hits give low values",0.951
same,normalized growth,"locus YIL073C, strain SPO22, hits give low values",0.967
same,normalized growth,"locus YIL125W, strain kgd1, hits give low values",0.99
same,normalized growth,"locus YIR030C, strain dcg1, hits give low values",0.993
same,normalized growth,"locus YJL092W, strain hpr5, hits give low values",0.998
same,normalized growth,"locus YJL095W, strain BCK1 (second series), hits give low values",0.865 (active)
same,normalized growth,"locus YJL095W, strain BCK1, hits give low values",0.964 and 1.04
same,normalized growth,"locus YJL115W, strain asf1, hits give low values",0.998
same,normalized growth,"locus YJL129C, strain trk1, hits give low values",0.97
same,normalized growth,"locus YJL134W, strain LCB3, hits give low values",1
same,normalized growth,"locus YJL154C, strain vps35, hits give low values",1
same,normalized growth,"locus YJL164C, strain tpk1, hits give low values",0.911 (active)
same,normalized growth,"locus YJL166W, strain qcr8, hits give low values",0.884 (active)
same,normalized growth,"locus YJL168C, strain set2, hits give low values",0.996
same,normalized growth,"locus YJL187C, strain SWE1 (second series), hits give low values",1.01
same,normalized growth,"locus YJL187C, strain SWE1, hits give low values",1.01
same,normalized growth,"locus YJR043C, strain POL32, hits give low values",0.996
same,normalized growth,"locus YJR066W, strain TOR1, hits give low values",0.99
